Test results taken from PubChem BioAssay.

target: NAD(+) hydrolase SARM1 (Homo sapiens) (UniProt Q6SZW1); test: blocking NAD cleavage by SARM1 SAM-TIR – cell lysate, NAD-Glo luminescence (AID 1508614); settings: SAM-TIR HEK293T lysate NADase, at 1 µM, stronger effect = higher value;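 note: higher remaining NAD means stronger inhibition of SARM1 NADase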
Sequence (Q6SZW1 whole entry, looked up): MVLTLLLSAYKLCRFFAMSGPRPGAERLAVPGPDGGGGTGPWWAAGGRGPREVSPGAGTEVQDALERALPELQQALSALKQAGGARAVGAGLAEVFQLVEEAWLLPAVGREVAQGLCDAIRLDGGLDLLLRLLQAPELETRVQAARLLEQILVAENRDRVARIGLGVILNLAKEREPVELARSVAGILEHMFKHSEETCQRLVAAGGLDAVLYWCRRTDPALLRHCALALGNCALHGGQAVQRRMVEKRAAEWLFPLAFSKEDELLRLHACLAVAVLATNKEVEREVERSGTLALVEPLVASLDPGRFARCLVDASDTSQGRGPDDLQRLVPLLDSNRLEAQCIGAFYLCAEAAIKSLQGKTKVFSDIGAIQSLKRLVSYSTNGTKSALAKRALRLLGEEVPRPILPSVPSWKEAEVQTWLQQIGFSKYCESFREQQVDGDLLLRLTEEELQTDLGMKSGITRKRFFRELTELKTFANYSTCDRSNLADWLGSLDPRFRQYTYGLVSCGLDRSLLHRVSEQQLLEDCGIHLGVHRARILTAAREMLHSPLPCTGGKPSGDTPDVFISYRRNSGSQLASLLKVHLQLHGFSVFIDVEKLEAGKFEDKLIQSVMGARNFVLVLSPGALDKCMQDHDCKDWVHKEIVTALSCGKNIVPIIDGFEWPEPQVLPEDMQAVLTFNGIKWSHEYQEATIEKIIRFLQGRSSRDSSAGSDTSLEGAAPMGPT

Remaining NAD, inactive:
CC(C)[C@H](N)C(=O)OCCOCn1cnc2c(=O)[nH]c(N)nc21 10 nM
CN1CCC(=C2c3ccccc3CC(=O)c3sccc32)CC1 10 nM
Nc1nnc(-c2cccc(Cl)c2Cl)c(N)n1 10 nM
OCCOCCN1CCN(C2=Nc3ccccc3Sc3ccccc32)CC1 10 nM
COc1cc(OC)c(C(=O)CCCN2CCCC2)c(OC)c1 10 nM
CC(C)c1nc(CN(C)C(=O)N[C@H](C(=O)N[C@@H](Cc2ccccc2)C[C@H](O)[C@H](Cc2ccccc2)NC(=O)OCc2cncs2)C(C)C)cs1 10 nM
C#C[C@]1(O)CC[C@H]2[C@@H]3CCc4cc(OC)ccc4[C@H]3CC[C@@]21C 10 nM
COc1cc2nc(N3CCN(C(=O)C4CCCO4)CC3)nc(N)c2cc1OC (centres undefined) 10 nM
CCN(CC)CCNC(=O)c1cc(Cl)c(N)cc1OC 10 nM
COc1ccccc1N1CCN(CC(O)COc2cccc3ccccc23)CC1 (centres undefined) 10 nM
COc1cc2c(cc1OC)C(=O)C(CC1CCN(Cc3ccccc3)CC1)C2 (centres undefined) 10 nM
COc1ccc2nc(S(=O)Cc3ncc(C)c(OC)c3C)[nH]c2c1 (centres undefined) 10 nM
COc1ccc(C2CNC(=O)C2)cc1OC1CCCC1 (centres undefined) 10 nM
CC(=O)O[C@H]1C[C@@H]2CC[C@@H]3[C@H](CC[C@@]4(C)[C@H]3C[C@H]([N+]3(C)CCCCC3)[C@@H]4OC(C)=O)[C@@]2(C)C[C@@H]1N1CCCCC1 10 nM
